In the library only some 9.3% were active in any assay of this set; here they are far more common.
ELG1 repair inh: ELG1-dependent DNA repair inhibition | HEK293T ELG1-luciferase reporter, luminescence, 16 h; DNA damage induced by 5-fluorouridine | Potency, µM (doses to about 46.1 µM), inactives show at the top dose activity change, negative = inhibition, most hits filed as inhibitors | actives 2.3% (n = 330,000) | AID 504467; further: on the % scale 0 is the no-effect control and ±100 the full control effect; nearly all actives have a fitted effect of over 55% in size
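Step one: seed 2,000 cells per well. Step two: pin-transfer compound or DMSO alongside 5-fluorouridine. Step three: incubate 16 hr, 37 °C, 5% CO2. Step four: add ONE-Glo, wait 30 min, read luminescence.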
SMN2 splice up: increases expression of the SMN2 splice variant | HEK293 SMN2-luciferase splicing reporter, luminescence, 30-36 h | Potency, µM (highest dose often 46.1 µM), for the others: at the highest dose activity change, positive = activation, usual class: activators | actives 2.8% (n = 210,000); further: % of control where 0% means no effect; nearly all actives have a fitted effect of over 55% in size
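HEK293 cells carry an SMN2 […]–luciferase reporter in which exon 7 inclusion puts luciferase in frame. Cells were plated 10-12 h before compound addition, then incubated 30-36 h at 37C. ONE-Glo luminescence was read; sodium butyrate at 4.5 mM final served as control.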
FLuc modulator: firefly luciferase modulation, counter-screen for miR-21 project | P08659 | purified FLuc, Km substrates, luminescence inhibition | Potency, µM (titrated, usually from 57.5 µM), inactives show at the highest dose activity change, negative = inhibition, actives largely listed as inhibitors | actives 6.9% (n = 360,000) | AID 588342;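 further: plate controls were vehicle for no effect and reference inhibitor for full effect; nearly all actives have a fitted effect of over 55% in size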
Target sequence (P08659 whole entry, looked up): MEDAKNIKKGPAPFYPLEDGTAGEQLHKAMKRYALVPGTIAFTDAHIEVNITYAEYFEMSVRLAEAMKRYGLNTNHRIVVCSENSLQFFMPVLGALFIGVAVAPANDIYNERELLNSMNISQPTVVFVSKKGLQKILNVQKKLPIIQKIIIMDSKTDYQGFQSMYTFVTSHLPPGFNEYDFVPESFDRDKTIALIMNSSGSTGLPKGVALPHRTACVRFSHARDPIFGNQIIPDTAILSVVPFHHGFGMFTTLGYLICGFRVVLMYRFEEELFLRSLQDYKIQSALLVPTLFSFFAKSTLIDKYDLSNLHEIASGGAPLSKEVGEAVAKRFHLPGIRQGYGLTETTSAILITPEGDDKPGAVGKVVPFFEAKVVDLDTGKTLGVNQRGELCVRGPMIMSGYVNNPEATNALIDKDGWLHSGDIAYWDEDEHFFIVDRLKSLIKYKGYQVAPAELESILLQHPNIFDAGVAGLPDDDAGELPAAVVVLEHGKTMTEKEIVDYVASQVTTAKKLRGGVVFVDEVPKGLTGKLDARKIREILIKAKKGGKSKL
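Purified P. pyralis luciferase (10nM final) with 10uM D-luciferin and 10uM ATP (Km levels) in 50mM Tris acetate pH 7.5, 10mM Mg acetate, 0.01% Tween-20, 0.05% BSA; qHTS 6-point titration, ~60 µM downward; luminescence read.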
ELG1 genotoxic: inducers of genotoxicity in HEK293T ELG1-luciferase cells | Potency, µM (top dose mostly 46 µM), for the others: at the highest dose activity change, positive = activation, actives largely listed as activators | HEK293T ELG1-luciferase reporter, luminescence, 16 h | actives 1.3% (n = 330,000); further: % of control where 0% means no effect; nearly all actives have a fitted effect of over 60% in size
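DMSO vehicle served as control against compound-treated ELG1-luciferase HEK293T cells; exposure lasted 16 hr at 37 °C and 5% CO2, followed by ONE-Glo luminescence detection after 30 min.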
NPC1 prom act: activators of NPC1 promoter. Huh7 NPC1 promoter luciferase reporter, 24 h. Potency, µM (doses to about 9.22 µM), for the others: at the top dose activation, actives largely listed as activators. actives 2.4% (n = 320,000); further: % of control where 0% means no effect; nearly all actives have a fitted effect of over 60% in size
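Stable NPC1-promoter luciferase Huh7 line; cpd (DMSO) 24 h, 37 °C, 5% CO2; Amplite luciferase reagent 10 min RT; luminescence readout. qHTS format.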
Rab9 prom act: activates the Rab9 promoter; Huh7 Rab9 promoter-luciferase reporter, luminescence, 24 h; Potency, µM (highest dose often 9.22 µM), for the others: at the highest dose activation, negative = inhibition, hits mostly activators; actives 2.8% (n = 320,000); further: % of control where 0% means no effect; nearly all actives have a fitted effect of over 60% in size
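Cells were plated at 1500 per well in reduced-serum medium with 10% FBS and left 2 h. Compound in DMSO was then added for 24 h at 37 °C. Reporter signal was read by luminescence after 10 min with luciferase detection reagent.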
Active calls of the source: *; ? = inconclusive; · = no result shown; [ ] = remark or other dose. The call rests on the fitted dose curve; in most records, active means well fitted curve in the direction sought with a large enough effect; inconclusive means small, poorly fitted or top-dose-only effect, or another doubt; inactive means no such curve, though single readings can be large; an effect the other way counts as inactive or inconclusive. Potency means the concentration at half of the fitted maximal effect.

SMILES	ELG1 repair inh	SMN2 splice up	FLuc modulator	ELG1 genotoxic	NPC1 prom act	Rab9 prom act
C/C(=C1/C(=O)N(c2ccc([N+](=O)[O-])cc2)N=C1c1ccccc1)N(C)C	0%	-32%	3%	-4%	?	21%
NNc1ccc(Cl)c(C(=O)O)c1	?	·	12µM*	?	1.3µM*	1.3µM*
CC12CC(NC(=O)N1c1cccc(C(=O)NCc3ccc4c(c3)OCO4)c1)c1cc(Cl)ccc1O2 (stereo not given)	?	-5%	0%	-6%	-1%	2%
Oc1ccc(/C=N/NC(=S)Nc2cccnc2)cc1	?	·	6.7µM*	?	3.2µM*	?
COC(=O)c1ccc(CSc2nccn2C)cc1	?	11µM*	?	13µM*	18%	18%
C=CCn1c(C)cc(C(=O)CSc2nc3ccccc3o2)c1C	?	?	1.9µM*	1.6µM*	0.63µM*	?
O=C(O)c1cccc(Nc2ccc([N+](=O)[O-])cn2)c1	4%	·	?	0%	1%	7%
O=S(=O)(Cc1cc(-c2ccc(Cl)cc2)no1)c1ccccc1	?	13µM*	?	9.2µM*	?	3.5µM*
CCOC(=O)c1cc(-c2ccccc2)sc1NC(=O)CSc1nnc(N)s1	?	-6%	?	-5%	0%	4%
O=C(c1cnn(-c2ccccc2)c1)c1cc(Br)ccc1O	12%	·	6%	1%	-2%	1%
Cc1ccc(CNC(=O)CCn2cc(-c3ccc(F)cc3)nc2-c2ccncc2)cc1	-14%	·	2%	0%	1%	-4%
Cc1ccc(NC(=S)Nc2ccc(C(C)C)cc2)cc1S(=O)(=O)N1CCCCCC1	12µM*	-57%	-11%	0%	-10%	-12%
Cc1ccc(OCC(=O)c2cc(C)n(-c3ccccc3)c2C)c([N+](=O)[O-])n1	-15%	-58%	19µM*	-4%	-3%	-6%
CCCCCCOC(=O)c1ccc(OC(=O)c2cccnc2)cc1	?	14%	?	18µM*	1%	3%
C/C(=N/Nc1ccccc1[N+](=O)[O-])c1ccc([N+](=O)[O-])cc1	14%	·	-1%	3%	0%	2%[1.84 µM]
CCOc1ccc2nc(NC(=O)CSC3=NCCS3)sc2c1	-1%	6%	15µM*	?	?	?
Cn1c(=O)c2c(nc(Sc3ncccn3)n2Cc2ccc(Cl)cc2)n(C)c1=O	16µM*	-7%	0%	-4%	0%	2%
Cc1ccc(-n2c(=O)cc(N3CCN(C(=O)c4ccco4)CC3)[nH]c2=O)cc1	-9%	24%	2%	-7%	1%	-2%
COc1ccc(/C=C/C(=O)Nc2ccc(C)c(S(=O)(=O)N3CCOCC3)c2)cc1	21µM*	·	·	-11%	·	·
COc1cc(OC)cc(C(=O)NCC2CCCO2)c1 (stereo not given)	12%	-2%	2%	0%	0%	4%
Cc1cc(NC(=O)c2ccco2)ccc1NC(=O)c1ccco1	?	·	?	?	18%	16%
CSc1cnc2c(=O)n(C)c(=O)[nH]c2n1	14%	-6%	-1%	1%	-1%	2%
Cc1cc(C(=O)NNc2ccc(Cl)cc2)no1	?	·	-2%	10%	11%	2%
CN(C)c1nc2c(c(=O)[nH]c(=O)n2C)n1Cc1ccc(F)cc1	7%	12%	0%	?	1%	-9%
O=C(NCC(c1ccco1)N1CCOCC1)C1CCCCC1 (stereo not given)	1%	·	-3%	-2%	-1%	-1%
SMILES	ELG1 repair inh	SMN2 splice up	FLuc modulator	ELG1 genotoxic	NPC1 prom act	Rab9 prom act
CCOC(=O)NCN1C(=O)C2C3C=CC(C3)C2C1=O (stereo not given)	12%	4%	-1%	-1%	0%	0%
Cc1ccc(N2C(=O)CC(Sc3ncccc3C(=O)O)C2=O)cc1 (stereo not given)	9%	-3%	0%	4%	0%	-3%
Cc1ccc(NC(=O)CCn2cccc2)cc1F	?	-7%	4%	5%	-2%	-1%
O=C(N/N=C/c1cn(Cc2ccccc2)c2ccccc12)c1cc(O)cc(O)c1	14%	·	24µM*	3%	-4%	-7%
O/N=C(/CCc1ccccc1)c1ccc2c(c1)OCCO2	?	16µM*	13µM*	21µM*	4µM*	2.8µM*
Cn1c(SCC(=O)NCC2CCCO2)ncc(C(=O)Nc2ccccc2)c1=O (stereo not given)	?	·	?	?	0%	2%
COc1ccc2nc(NC(=O)CSc3nnc(C)n3N)sc2c1	?	·	3µM*	7.3µM*	1.6µM*	0.5µM*
Oc1ccc(-c2cn3ccccc3n2)cc1O	?	·	12µM*	13µM*	27%	?
O=C(c1ccccc1)c1ccc2nc(-c3ccco3)c(-c3ccco3)nc2c1	?	7%	5.4µM*	12%	24%	?
O=C(Cc1cccs1)Nc1ccc2c(c1)C(=O)OC2	2%	-6%	-5%	12%	3%	-2%
Cc1sc2nc(-c3cccnc3)nc(Cl)c2c1-c1ccccc1	?	?	17µM*	11%	?	17%
Cc1ccc(CCNC(=O)NC(C)(C)C)cc1	?	3.5µM*	?	13%	?	?
COc1ccc2c(c1)C(=O)/C(=C/C=C/c1ccccc1)CC2	?	11µM*	9.5µM*	5%	?	?
Cc1cc(NC2CCCC2)n2ncc(-c3ccccc3)c2n1	?	·	0.21µM*	0.16µM*	?	?
Cc1nn(C)cc1C(C)NC(=O)c1cc(COc2c(F)cccc2F)on1 (stereo not given)	1%	·	5%	3%	-7%	-2%
CC(OC(=O)/C(C#N)=C/c1ccc(N(C)C)cc1)C(=O)N(C)c1ccccc1 (stereo not given)	-6%	·	?	-2%	0%	-9%
CCC(=O)Oc1ccc(NC(=O)c2ccco2)cc1	28%	9%	12µM*	9%	2%	5%
COCCCNC(=O)CSc1nc2c(sc3ccccc32)c(=O)n1CCCC(=O)NCCOC	·	21%	5%	·	·	·
Cc1cc(C)nc(Nc2nc(=O)c3ccccc3s2)n1	?	?	17µM*	18µM*	?	?
CC1CC(C)CN(c2oc(-c3ccccc3F)nc2C#N)C1 (stereo not given)	?	·	0%	-2%	0%	0%
COc1cccc(NC(=O)c2ccccc2Oc2ccccc2)c1	4%	·	-1%	-5%	0%	7%
Cc1cc(C)c(S(=O)(=O)NCC(c2cccnc2)N2CCN(Cc3ccccc3)CC2)c(C)c1 (stereo not given)	15%	·	4%	-4%	-1%	0%
Cn1nnc(-c2ccc(OCc3ccccc3F)cc2)n1	?	8.9µM*	1.9µM*	9.2µM*	0.63µM*	1µM*
CCCCC(=O)NC(c1ccc([N+](=O)[O-])cc1)c1c(O)ccc2ccccc12 (stereo not given)	26µM*	-51%	3%	-11%	-2%	-4%

Source: PubChem BioAssay
